Consider 18 compounds from PubChem BioAssay (NCATS).

Values joined by “and” are separate entries in the source; they are usually repeats but may differ in a detail not shown here. Equal entries are not always repeated. Records with an inconclusive call do not appear. Where a call stands in place of a potency, no number is given. Active and inactive are the calls of the source. Calls follow the shape of the dose curve; as a rule, active = well fitted cell-killing curve with a large enough effect; inconclusive = small, poorly fitted or top-dose-only effect; inactive = flat fitted curve, though single readings scatter.
Potency is read from the fitted curve at half-maximal effect.

A short description of the assay: qHTS of pediatric cancer cell lines to identify multiple opportunities for drug repurposing: Primary screen for DAOY cells (AID 1347090). Also: nearly all actives have a fitted effect of over 55% in size. Conditions: DAOY medulloblastoma viability, CellTiter-Glo luminescence, 48 h; series mostly up to 46 µM. Summed up:
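Viability measured as metabolically active cells via CellTiter-Glo luminescence following 48 hours of compound exposure, 11-point dilutions in confirmatory testing. 500-1,000 cells/well plated 5 hours before dosing; controls were DMSO and 2.3 µM bortezomib.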
(In general: Quantitative high-throughput screening tests each substance at several concentrations.)
Regarding `CC1Cc2ccccc2N1NC(=O)c1ccc(Cl)c(S(N)(=O)=O)c1` (stereo not drawn), the Potency result is “inactive”. Next, `CC1=C(C)C(=O)C(C(CCCCCC(=O)O)c2ccccc2)=C(C)C1=O` (stereo not drawn): “inactive”; `Cc1nc(-c2ccc(OCC(C)C)c(C#N)c2)sc1C(=O)O`: “inactive”; `CCOC(=O)C1=C[C@@H](OC(CC)CC)[C@H](NC(C)=O)[C@@H](N)C1`: “inactive”.

Take `CN(C)c1ccc(O)c2c1C[C@H]1C[C@H]3[C@H](N(C)C)C(=O)C(C(N)=O)=C(O)[C@@]3(O)C(=O)C1=C2O`: the Potency result is “inactive”. Then `CN1C(C(=O)Nc2ccccn2)=C(O)c2sccc2S1(=O)=O`, with “inactive”. On to `Nc1cc(C(Cl)=C(Cl)Cl)c(S(N)(=O)=O)cc1S(N)(=O)=O`, for which the Potency result is “inactive”. Next, `O=C(NCCO[N+](=O)[O-])c1cccnc1`: “inactive”. Then `CCOC(=O)c1c(C)n(C)c2ccc(O)cc12`, with “inactive”; and `Cn1c(NCCN(CCO)CCCc2ccc([N+](=O)[O-])cc2)cc(=O)n(C)c1=O`, with “inactive”.

With `CN(C)CCc1c[nH]c2ccc(Cn3cncn3)cc12`, the Potency result was “inactive”. In the case of `Cc1cc(C2CCCCC2)n(O)c(=O)c1`, the Potency is 10.6 µM (active). As to `CCCc1cc(=O)[nH]c(=S)[nH]1`, the Potency result is “inactive”. On to `O=C(O)c1cn(-c2ccc(F)cc2)c2cc(N3CCNCC3)c(F)cc2c1=O`, for which the Potency entry was “inactive”. In the case of `CC(S)C(=O)NCC(=O)O` (stereo not drawn), the Potency result is “inactive”. Next, `N=C(N=C(N)N)N1CCOCC1`: “inactive”.

`Cc1nc(Nc2ncc(C(=O)Nc3c(C)cccc3Cl)s2)cc(N2CCN(CCO)CC2)n1`: the Potency is 23.5 µM (active) and 8.41 µM (active). Consider `Cc1c(C(=O)NN2CCCCC2)nn(-c2ccc(Cl)cc2Cl)c1-c1ccc(Cl)cc1`, for which the Potency result was “inactive”.
